# Assay outcomes: PubChem BioAssay, National Center for Advancing Translational Sciences (NCATS)
# Only some compounds are listed: those with a hit (about 7.9% of all), similar ones and a draw of the others.
# HT1080 IDH1KD tx – kills HT-1080 cells with IDH1 knockdown | HT-1080 IDH1 knockdown viability, ATP luminescence, 48 h | Potency, µM (top dose mostly 46.1 µM), without a hit: at the top dose activity, negative = toxicity, hits mostly cytotoxic | 360,000 compounds, 2% hits | AID 686971;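 further: 0% = DMSO wells and -100% = cell-free medium wells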
#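 Luminescent ATP read-out (CellTiter-Glo, 10 min at room temperature) after 48 h compound exposure at 37 °C gave viability of IDH1-knockdown HT-1080 cells. Activity was normalised to DMSO and cell-free wells, then fitted as concentration-response curves.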
# KB-3-1 cytotox – kills parental KB-3-1 adenocarcinoma cells; 400,000 compounds, 1.4% hits; Potency, µM (doses to about 46.1 µM), hits mostly cytotoxic; KB-3-1 viability, CellTiter-Glo ATP luminescence, 72 h; further: on the % scale 0 is the no-effect control and ±100 the full control effect; nearly all actives have a fitted effect of over 60% in size
#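 Cytotoxicity in the drug-sensitive parental line KB-3-1 was scored as loss of CellTiter-Glo luminescence following 72 h incubation with compound. Values come from curve fitting of normalized concentration-response data.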
# MCF10A rereplic – DNA re-replication induction in MCF 10a cells | Potency, µM (highest dose often 46.1 µM), inactives show at the highest dose activity, positive = re-replication, hits mostly activators | MCF 10A DNA re-replication, Hoechst nuclear intensity, 48 h | 350,000 compounds, 2.9% hits; further: % of control where 0% means no effect; nearly all actives have a fitted effect of over 50% in size
# KB-V1 cytotox – kills drug-selected multidrug resistant KB-V1 cells | Potency, µM (titrated, usually from 46.1 µM), actives largely listed as cytotoxic | KB-V1 MDR cells viability, CellTiter-Glo, 72 h | 400,000 compounds, 3.4% hits; further: on the % scale 0 is the no-effect control and ±100 the full control effect; nearly all actives have a fitted effect of over 60% in size
#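 In this primary screen, KB-V1 cells overexpressing P-gp are incubated with library compounds (lowest to highest concentration) for 72 h at 37 degrees C before a luminescent ATP viability read.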
# SW480 rereplic – DNA re-replication induction in SW480 cells; SW480 DNA re-replication, Hoechst DNA content imaging, 48 h; Potency, µM (highest dose often 46.1 µM), for the others: top-dose re-replication activation, hits mostly activators; 340,000 compounds, 1.8% hits; AID 624297; further: % of control where 0% means no effect; nearly all actives have a fitted effect of over 55% in size
#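 First, 250 cells per well were seeded. Next, compound or vehicle (23 nL) was pinned in, plates sat 48 hr at 37 C. Finally Hoechst was added for 40 min before fluorescence scanning.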
# HT1080-NT tox – kills 2HG-producing HT-1080-NT fibrosarcoma cells | HT-1080-NT fibrosarcoma viability, CellTiter-Glo ATP luminescence, 48 h | Potency, µM (highest dose often 46.1 µM), without a hit: top-dose activity, negative = less viability, hits mostly cytotoxic | 360,000 compounds, 1.6% hits;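 further: NT is the 2HG producing partner of a matched IDH1 knockdown line; 0% = DMSO-treated cells and -100% = media-only wells without cells; nearly all actives have a fitted effect of over 55% in size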
#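 Luminescent CellTiter-Glo readout after 48 hours of compound exposure at 37 degrees C defined viability of HT-1080-NT cells. Activity was normalized to DMSO wells and cell-free media wells; concentration-response curves were fitted and assigned curve classes.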
# * = called active by the depositor; i = inactive; ? = inconclusive; / = no result shown; [ ] = remark or other dose. The call rests on the fitted dose curve; in most records, active means well fitted curve in the direction sought with a large enough effect; inconclusive means small, poorly fitted or top-dose-only effect, or another doubt; inactive means no such curve, though single readings can be large; an effect the other way counts as inactive or inconclusive. Potency means the concentration at half of the fitted maximal effect.
SMILES,HT1080 IDH1KD tx,KB-3-1 cytotox,MCF10A rereplic,KB-V1 cytotox,SW480 rereplic,HT1080-NT tox
c1ccc(-c2nn(-c3ccccc3)[n+](-c3ccccc3)n2)cc1,?,7.3µM*,12%,i,9%,-16%
CCCCN=C[C@]12CCC(O)CC1(O)CCC1[C@@H]2CC[C@]2(C)[C@H](C3C=CC(=O)O3)CCC12O (stereo partly specified),1.5µM*,0.23µM*,?,0.52µM*,2.3µM*,1.8µM*
COc1cccc(C(c2nnnn2Cc2ccccc2)N2CCC(n3c(=O)[nH]c4ccccc43)CC2)c1OC (stereo unspecified),?,?,/,18µM*,/,21µM*
COC(=O)CSC1=NP(=S)(SCC(=O)OC)N2CCCC2=C1C#N (stereo unspecified),0%,i,1%,i,-3%,5%
Cc1ccc(-c2nc3c(=O)n(C)c(=O)nc-3n(C)n2)cc1,/,2.6µM*,/,7.3µM*,/,/
C[n+]1c(-c2ccccc2)c2cc(N)ccc2c2ccc(N)cc21,1.3µM*,2.9µM*,-26%,i,-97%,6.5µM*
COc1cccc(CN(C)C[C@@H]2OCc3ccccc3-c3c(n(C)c4ccccc34)C(=O)N([C@@H](C)CO)C[C@H]2C)c1,?,?,/,i,/,?
CCOC(=O)c1c(N)n(CCN2CCCCC2)c2nc3ccccc3nc12,-6%,i,?,i,19%,-2%
Cc1cc(C)cc(N2C(=O)NC(=O)/C(=C\C=C\c3ccco3)C2=O)c1,?,?,13µM*,23µM*,?,?
C[C@@H]1O[C@@H](O[C@@H]2C=C3CCC4C(CC[C@]5(C)[C@@H](c6ccc(=O)oc6)CC[C@]45O)[C@@]3(C)CC2)[C@H](O)[C@H](O)[C@H]1O (stereo partly specified),0.0092µM*,0.01µM*,?,?,?,0.0073µM*
O=C1/C(=C/c2ccccc2Cl)N2CCC1CC2,0%,i,2%,i,6%,-6%
c1cc2c(cc1NC1=NCCO1)CCCC2,?,15µM*,?,?,?,?
O=C1CN=C(c2ccc(F)cc2)c2oc3ccccc3c2N1,-1%,?,-1%,i,-1%,-2%
CCOc1cccc(=NC2CCCCC2)c2c(C)n(C)c(C)c12,13µM*,18µM*,-1%,?,3%[9.22 µM],21µM*
CC(=O)OC1C(=O)OCC23CCC4(C)OC4C2OC2CC(OC(=O)C=CC=CC(=O)OCCC1C)C3(C)C21CO1 (stereo unspecified),/,0.18µM*,12%,0.37µM*,?,1.5µM*
O=C(c1ccccc1F)c1cn(Cc2ccccc2)c2ccccc12,?,i,2%,?,17%,3%
COc1ccc(-c2ccc3c(c2)CN(C(=S)NCCc2ccccc2)Cc2cnnn2-3)cc1,-1%,i,/,i,/,-13%
COC(=O)C1=C(c2cc3ccccc3s2)C[C@@H]2CC[C@H]1N2C(=O)NCC1CC1,-2%,i,28%,i,-2%,3%
NCCNc1ccc([N+](=O)[O-])c2cccnc12,-25%,?,0.65µM*,i,24%,-28%
Cc1nn(Cc2ccccc2)c(Cl)c1C(=O)OC(C)C(=O)Nc1ccc(F)cc1Cl (stereo unspecified),3%,i,21µM*,3.3µM*,7%,12%
O=C(CN1CCN(CC(=O)Nc2ccc(OCc3ccccc3)cc2)CC1)Nc1ccc(F)cc1,?,i,28%,3.7µM*,13%,?
CC(=O)N1Cc2cnnn2-c2ccccc2C1(C)C#N (stereo unspecified),12%,i,-2%,i,?,6%
O=c1c2ccccc2nc(/C=C/c2ccccc2)n1-c1ccccc1O,-28%,i,?,i,?,-23%
O=C(/C=C/c1ccccc1)C1C(=O)c2ccccc2C1=O,-2%,?,?,3.7µM*,-6%,3%
O=P(Nc1cccc(Cl)c1)(Oc1ccccc1)Oc1ccccc1,?,i,?,?,?,?
SMILES,HT1080 IDH1KD tx,KB-3-1 cytotox,MCF10A rereplic,KB-V1 cytotox,SW480 rereplic,HT1080-NT tox
C[C@]12CCC(=O)C=C1CC[C@@H]1[C@@H]2CC[C@@]2(C)[C@H]1CC[C@]2(C)O,-10%,i,?,?,-10%,5%
CNC(=O)Oc1ccc(C(=O)N2c3ccccc3NC(=O)C2C)cc1 (stereo unspecified),5%,?,-8%,i,-10%,16%
Nc1c(C(=O)OCc2ccccc2)c2nc3ccccc3nc2n1Cc1cccs1,?,i,6.5µM*,5.2µM*,15µM*,?
CCN1C(=O)NC(=O)/C(=C\c2cn(CC(=O)N3CCCC3)c3ccccc23)C1=O,-1%,i,0%,i,10%,-8%
Cc1oc(-c2ccccc2)nc1CN1C(=O)C(C)N=C(c2ccccc2F)c2cc(Cl)ccc21 (stereo unspecified),-6%,i,?,i,3%,-1%
CCOC(=O)C1=C(C)N=C2c3ccccc3C(=O)C2C1c1ccc(Cl)cc1 (stereo unspecified),?,i,21%,i,13%,?
O=C(CCC1CCCC1)c1c(O)c2ccccc2oc1=O,-1%,?,18µM*,i,-8%,-1%
Clc1ccccc1CN1CCN(c2ccccc2)CC1,-13%,i,?,i,?,2%
O=C1NC(=O)N(c2ccccc2F)C(=O)/C1=C/c1cn(CC(=O)N2CCOCC2)c2ccccc12,?,i,21µM*,i,6%,?
COc1ccc(CC(N)c2csc(NC(=O)Nc3ccccc3Oc3ccccc3)n2)cc1 (stereo unspecified),?,i,/,i,/,15µM*
CC(=O)Nc1cc(C(=O)N2CCC3(CC2)OCCO3)ccc1S(=O)(=O)c1ccc(C)cc1,10%,i,-5%,i,-16%,17%
CN1C(=O)/C(=C\N2CCc3ccccc32)C(=O)NC1=S,-2%,i,-5%,i,-3%,-3%
CCOc1ccc(N2C(=O)/C(=C/c3ccco3)C(=O)NC2=S)cc1,-7%,i,3%,i,?,-11%
CCOP(=O)(OCC)c1nc(-c2cccc3ccccc23)oc1NCc1ccccc1,4%,i,?,9.2µM*,?,12%
